# Source: PubChem (National Center for Advancing Translational Sciences (NCATS))
# Sampled rows, rich in hits. Any-hit rate of the full collection: about 18%.
# TDP1 cell CPT: DT40-hTDP1 cell growth loss with CPT; chicken DT40 Tdp1-/-;hTDP1 cells + 20 nM CPT, ATP luminescence, 48 h; Potency, µM (series often up to 46.2 µM), without a hit: top-dose activity change, negative = growth inhibition, usual class: inhibitors; actives 12% (n = 420,000); AID 686979; further: potency means the concentration at half of the fitted maximal effect; nearly all actives have a fitted effect of over 55% in size
#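 Cell growth measured by CellTiter-Glo luminescence after a minimum 48 h, 37 C compound exposure with 20 nM CPT in Tdp1-knockout DT40 cells stably expressing hTDP1, seeded 400/well; qHTS titration format.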
# CtBP-E1A inh: inhibitors of CtBP/E1A interaction; AlphaScreen GST-E1A/His-CtBP binding, 1536-well; active compounds read low; activity change, % (no concentration beside the values); actives 0.49% (n = 340,000); AID 651724; in the data active means activity change below about -65%; inconclusive means mostly about -30% to -63%
#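 AlphaScreen with 125 nM GST-E1A and 125 nM His-CtBP (5X stocks) in Tris pH 8.0, 300 mM NaCl, BSA, Tween 20, TCEP. Compounds preincubated 2 h at 37 deg C, then glutathione donor/nickel acceptor beads added for 1 h at 37 deg C in dark.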
# IL-1B inflam inh: inflammasome signaling inhibition, IL-1 beta readout; AID 743279; actives 4.7% (n = 360,000); THP-1 LPS/ATP IL-1B secretion, AlphaLISA, 16 h; active compounds read low; activity change, % at 57.5 µM; in the data active means activity change below about -50%; inconclusive means mostly about -30% to -49%
#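 THP-1 cells pretreated 1 hr with compounds (up to 57.5 uM final), then stimulated with LPS (250 ng/mL final) plus ATP (1.25 mM final); secreted IL-1B measured by AlphaLISA after 16 hr, decreased signal indicating inhibition.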
# TDP1 cell noCPT: qHTS for Inhibitors of human tyrosyl-DNA phosphodiesterase 1 (TDP1): qHTS in cells in absence of CPT; DT40 Tdp1-/- hTDP1 cells, no CPT, ATP luminescence, 48 h; actives 15% (n = 420,000); Potency, µM (top dose mostly 46.2 µM), for the others: at the top dose activity change, negative = growth inhibition, usual class: inhibitors; further: potency means the concentration at half of the fitted maximal effect; nearly all actives have a fitted effect of over 55% in size
#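 DT40 Tdp1-/-;hTDP1 cells, no CPT (DMSO vehicle only), 400 cells/well; compounds pin-transferred; ≥48 hr, 37 °C; CellTiter-Glo 30 min RT dark, luminescence read.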
# Six1-Eya2 inh: Six1/Eya2 interaction inhibition | Q15475+O00167 | AlphaScreen GST-Six1/His-Eya2 binding, biochemical; active compounds read low | activity change, % (concentration not given with the values) | actives 0.56% (n = 360,000); in the data active means activity change below about -65%; inconclusive means mostly about -30% to -63%
# Target sequence (O00167 whole entry, looked up): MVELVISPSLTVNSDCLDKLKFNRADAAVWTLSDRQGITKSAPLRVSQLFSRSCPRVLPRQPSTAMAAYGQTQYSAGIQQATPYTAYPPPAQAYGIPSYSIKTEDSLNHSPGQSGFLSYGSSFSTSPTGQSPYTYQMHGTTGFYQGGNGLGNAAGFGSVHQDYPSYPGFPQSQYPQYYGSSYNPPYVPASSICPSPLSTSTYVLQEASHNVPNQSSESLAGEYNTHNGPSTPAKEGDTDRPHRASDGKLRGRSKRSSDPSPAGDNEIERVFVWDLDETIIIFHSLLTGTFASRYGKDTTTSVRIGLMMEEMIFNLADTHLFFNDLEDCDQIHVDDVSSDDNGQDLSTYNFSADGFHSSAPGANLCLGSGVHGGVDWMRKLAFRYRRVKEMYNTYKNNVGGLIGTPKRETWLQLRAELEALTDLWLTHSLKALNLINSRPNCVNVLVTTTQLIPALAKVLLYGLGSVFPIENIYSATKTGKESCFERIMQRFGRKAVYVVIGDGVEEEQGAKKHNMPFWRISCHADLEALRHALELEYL
# Target sequence (Q15475 whole entry, looked up): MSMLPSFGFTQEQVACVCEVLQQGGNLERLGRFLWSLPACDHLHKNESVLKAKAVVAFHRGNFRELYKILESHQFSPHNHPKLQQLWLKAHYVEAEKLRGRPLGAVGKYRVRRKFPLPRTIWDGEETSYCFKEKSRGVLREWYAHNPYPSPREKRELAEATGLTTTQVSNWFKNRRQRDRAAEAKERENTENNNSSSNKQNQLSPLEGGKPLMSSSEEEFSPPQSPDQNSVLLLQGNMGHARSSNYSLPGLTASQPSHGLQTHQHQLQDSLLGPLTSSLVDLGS
#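 Homogeneous AlphaScreen proximity assay pairing GST-Six1 with His-tagged Eya2 (added as 5X mix: 250 nM and 500 nM) in 50 mM Tris pH 8.0, 300 mM NaCl, 1 mM TCEP. Glutathione donor and nickel acceptor beads; 1 h, 37 °C, dark.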
# TDP1 block: TDP1 (human) enzyme inhibition | Q9NUW8 | recombinant TDP1, AlphaScreen DNA substrate cleavage | Potency, µM (titrated, usually from 130 µM), without a hit: top-dose activity change, negative = inhibition, actives largely listed as inhibitors | actives 0.28% (n = 350,000); further: potency means the concentration at half of the fitted maximal effect; nearly all actives have a fitted effect of over 40% in size
#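 Signal: AlphaScreen proximity between streptavidin donor and anti-FITC acceptor beads on intact substrate. Reaction: Tdp1 1 nM, substrate 15 nM final, 5 min RT after 15 min compound preincubation.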
# An asterisk follows results filed as active; ? = inconclusive; . = no result given; [ ] = another dose, or the depositor's remark. Unless noted, the call rests on the fitted dose curve; in most records, active means well fitted curve in the direction sought with a large enough effect; inconclusive means small, poorly fitted or top-dose-only effect, or another doubt; inactive means no such curve, though single readings can be large; an effect the other way counts as inactive or inconclusive. On the % scale 0 is the no-effect control and ±100 the full control effect.
SMILES,TDP1 cell CPT,CtBP-E1A inh,IL-1B inflam inh,TDP1 cell noCPT,Six1-Eya2 inh,TDP1 block
C=CC[C@]12C[C@@H](OC)C(=O)C=C1O[C@@H](c1ccc(OC)c(OC)c1)[C@H]2C,18µM*,10,3,?,2,.
CC(C)(C)OC(=O)CNC(=O)c1nc[nH]c1C(=O)NCc1ccc(CNC(=O)OC(C)(C)C)cc1,18µM*,-6,4,15µM*,-6,.
CCOC(=O)c1ccc(-c2ccc(/C=N/NC(=O)CN(c3cccc(C)c3)S(C)(=O)=O)o2)cc1,?,2,13,15µM*,-6,-11%
Cc1cccc(C(O)c2ncc(-c3ccccc3)[nH]2)c1C (centres undefined),18µM*,-6,-9,-23%,-6,.
COc1cc(-c2nnc(COc3ccc4cc(Br)ccc4c3)o2)cc(OC)c1OC,23µM*,-7,57,21µM*,3,2%
CC(C)(C)OC(=O)[C@H](Cc1ccccc1)NC(=O)c1nc[nH]c1C(=O)N1CCN(C(=O)OC(C)(C)C)CC1,?,2,-5,-26%,-1,.
N#CCCn1cc(C(=O)Nc2ccc(C(=O)O)cc2)c(-c2ccc([N+](=O)[O-])cc2)n1,-2%,-2,0,0%,0,0%
CCOC(=O)C=C(C(=O)OCC)C(=O)OCC,4.6µM*,0,7,4.6µM*,23,.
CN(C)S(=O)(=O)c1cccc(NC(=O)c2ccc3c(c2)OCCO3)c1,15µM*,-4,-3,15µM*,1,-1%
CCOC(=O)c1ccc(N2C(=O)c3n[nH]c(-c4ccco4)c3C2c2cccc(OC)c2)cc1 (centres undefined),23µM*,.,.,18µM*,.,9%
CN(c1ccccc1)S(=O)(=O)c1cccc(NC(=O)Cn2cnc3c2c(=O)n(C)c(=O)n3C)c1,23µM*,3,8,16µM*,3,5%
COc1cccc(/C=N/Nc2cc(Cl)nc(C)n2)c1O,5%,.,14,1%,-9,3%
Cc1ccc(SCc2nc(-c3ccccc3)no2)cc1,-9%,48,-3,-14%,80,-12%
O=C1N=C(N2CCCCC2)S/C1=C\c1ccc(Br)cc1,-23%,.,-14,?,4,.
CCCNC(=O)C1(CC2CC(c3ccccc3)=NO2)CCNCC1 (centres undefined),-4%,3,-18,-11%,1,.
COc1cc(C2c3cc4c(cc3OC(NCc3ccccc3)C2C)OCO4)cc(OC)c1OC (centres undefined),1.2µM*,0,15,1.5µM*,-9,.
O=C1CN(C(=O)CSc2nc3cc(Cl)ccc3c(=O)n2Cc2ccccc2)c2ccccc2N1,?,-16,-72*,?,-1,3%
CC1=C(C(=O)Nc2ccc([N+](=O)[O-])cc2)C(c2cccc(C(F)(F)F)c2)NC(=S)N1c1ccccc1 (centres undefined),13µM*,-14,?,16µM*,-14,7%
O=C(COc1cccc2cccnc12)N/N=C/c1ccc(O)cc1,?,-14,-20,-29%,0,8%
C[C@H](CO)N1C[C@H](C)[C@@H](CN(C)S(=O)(=O)c2cn(C)cn2)Oc2ccc(NS(=O)(=O)c3ccccc3)cc2C1=O,0%,0,-2,2%,22,0%
COc1ccc(C(CCN2CCOCC2)c2c(OC)cc(OC)c3c(C)cc(=O)oc23)cc1 (centres undefined),23µM*,5,6,18µM*,0,-1%
O=C(Nc1cccc(O)c1)c1c(O)c2ccccc2[nH]c1=O,18µM*,1,3,?,-1,.
CCOC(=O)C(=O)Cc1cccnn1,4%,-2,8,-1%,?,.
C=CCCc1ccc(C#N)c(SCc2c(C(=O)OCC)c3cc(OC(C)=O)c(Br)cc3n2C)n1,21µM*,23,12,29µM*,16,-1%
c1nc(N2CCC3(CC2)OCCO3)c2c3c(sc2n1)CCCC3,?,12,-14,?,3,2%
SMILES,TDP1 cell CPT,CtBP-E1A inh,IL-1B inflam inh,TDP1 cell noCPT,Six1-Eya2 inh,TDP1 block
O=C(COC(=O)c1ccc[nH]c1=O)NCCC1=CCCCC1,2%,13,23,0%,4,0%
Cc1cc(C)n2ncc(-c3cccc(Br)c3)c2n1,8%,71,17,-3%,31,.
COc1ccc(NC(=O)c2csnn2)cc1Cl,?,.,.,?,.,-4%
CC1CCCN(C(=O)c2ccc(Cl)c(S(=O)(=O)N3CCCCCC3)c2)C1 (centres undefined),?,.,-7,18µM*,1,1%
O=C(N/N=C/C(Br)=C/c1ccccc1)NC1CCCCC1,9.2µM*,-1,-94*,15µM*,-7,0%
O=C(CC(=O)c1ccccc1)Nc1ccccn1,29%,0,5,2%,1,5%
CCc1nc2c(OCCC3CCCCC3)cccn2c1N(C=O)Cc1ccc(OC)cc1,?,-18,-22,?,-16,.
Cc1nnc2ccc(N3CCN(c4cccc(C(F)(F)F)c4)CC3)nn12,26µM*,-29,45,16µM*,-20,0%
CCNC(=O)CNC(=O)c1nn(Cc2ccccc2)c(=O)c2ccccc12,-27%,-1,-9,-19%,8,.
CN(C)S(=O)(=O)c1cccc(C(=O)C2=C3SC=C(c4ccccc4)N3CC2)c1,?,-2,7,23µM*,-5,1%
COc1ccc2c(c1)c(C(C)=O)c(C)n2-c1ccc(C(C)=O)cc1,-21%,6,1,?,10,.
Cc1cc(C)n(C(=O)c2cccc(S(=O)(=O)N3CCCCC3)c2)n1,-9%,-16,-8,0%,3,4%
CCCCCCCNC(=O)C1(CC2CC(c3cccc(Br)c3)=NO2)CCNCC1 (centres undefined),13µM*,0,-102*,16µM*,-1,.
CC(C)(C)CN1CCN(Cc2c[nH]c3ccccc23)CC1CCO (centres undefined),8.2µM*,3,-23,8.2µM*,-10,.
CC1CCN(S(=O)(=O)c2ccc3c(c2)oc(=O)n3CC(=O)NCc2ccc3c(c2)OCO3)CC1,?,-1,-17,?,2,7%
O=C(CSc1ncnc2[nH]ncc12)Nc1cccc(Oc2ccccc2)c1,?,-22,-90*,?,-22,8%
CCOc1ccc(NC(=O)N2CCC(CN3CCCCCC3)CC2)cc1,18µM*,.,.,?,.,5%
